Data: PubChem BioAssay (Tox21)
Inconclusive results are not listed. Unmarked numbers belong to inactive results. The source made the active and inactive calls. The call rests on the fitted dose curve; in most records, active means well fitted curve in the direction sought with a large enough effect in the repeat runs; inconclusive means weak or mixed curves; inactive means no such curve, though single readings can be large; an effect the other way counts as inactive or inconclusive.

Test: Human pregnane X receptor (PXR) small molecule agonists, qHTS cell viability counter screen (AID 1346977); further: nearly all actives have a fitted effect of over 50% in size
Conditions: PXR-Luc HepG2 viability, CellTiter-Fluor, 24 h; series mostly up to 92.4 µM; activity change, negative = cytotoxicity: at the top concentration
Procedure, shortened: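 Cytotoxicity counter screen run in the same wells as the PXR luciferase assay, using PXR-Luc HepG2 cells in charcoal-stripped serum medium. Viability: CellTiter-Fluor fluorescence after 24hr compound treatment.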
On the % scale 0 is the no-effect control and ±100 the full control effect; potency means the concentration at half of the fitted maximal effect.

Compound	Potency	activity change, negative = cytotoxicity
CC(C)COCC(CN(Cc1ccccc1)c1ccccc1)N1CCCC1 (stereo unspecified)	29.8 µM (active)	
C=CC(=O)OCC1CC2CC1C1CCC(COC(=O)C=C)C21 (stereo unspecified)		1.78%
C[C@@H]1CN(CCCn2c3ccccc3c3ccccc32)C[C@H](C)N1	29.8 µM (active)	
C/C=C(/C(=C/C)c1ccc(O)cc1)c1ccc(O)cc1		-4.05% [at 42.5 µM]

Test: Caspase-3/7 induction in HepG2 cells by small molecules, qHTS assay (AID 1346978); further: nearly all actives have a fitted effect of over 15% in size
Conditions: HepG2 caspase-3/7 activation, Caspase-Glo luminescence, 17 h; series mostly up to 92.4 µM; caspase activation: at the top concentration
Procedure, shortened: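 Wild-type HepG2 cells (2,000/well) were settled 5 h at 37 C, 5% CO2, then exposed to compounds in DMSO for 17 h. Caspase-3/7 activity was read by luminescence 30 min after adding Caspase-Glo 3/7 reagent at room temperature.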

Compound	caspase activation	Potency
C=CC(=O)OCC1CC2CC1C1CCC(COC(=O)C=C)C21 (stereo unspecified)	8.81%	
Oc1ccc(Cl)c2cccnc12	1.79% [at 42.5 µM]	
CC(C)c1nc(CN(C)C(=O)N[C@H](C(=O)N[C@@H](Cc2ccccc2)C[C@H](O)[C@H](Cc2ccccc2)NC(=O)OCc2cncs2)C(C)C)cs1	2.54% [at 42.5 µM]	
C[C@H]1c2cccc(O)c2C(O)=C2C(=O)[C@]3(O)C(O)=C(C(N)=O)C(=O)[C@@H](N(C)C)[C@@H]3[C@@H](O)[C@@H]21	-0.26% [at 42.5 µM]	
C=C(C)CCCC(C)CCO (stereo unspecified)	1.12%	
O=C=Nc1ccc(Cl)c(Cl)c1	-0.103%	
CC(=O)NC1(c2cccc(F)c2)CCN(CC[C@@]2(c3ccc(Cl)c(Cl)c3)CN(c3ccccc3)C(=O)CO2)CC1		48.7 µM (active)
CC(=O)Nc1ccc(C)cc1C	1.64%	
CC(CCC(=O)O)C(=O)O (stereo unspecified)	0.716%	
Cc1cccc(O)c1N	0.148%	
CCOC(=O)[C@H](CCc1ccccc1)N[C@@H](C)C(=O)N(CC(=O)O)C1Cc2ccccc2C1	0.944% [at 42.5 µM]	
CC1=C(CC=O)C(C)(C)CCC1	-1.41%	
N#CCc1ccc(Cl)cc1Cl	-0.559%	
CC(C)C=O	0.568%	
C=C(C)[C@@H]1CCC2=CCC[C@@H](C)[C@]2(C)C1	1.5%	
C=CCc1ccccc1OCC(O)CNC(C)C (stereo unspecified)	1.2% [at 42.5 µM]	
OC(CCN1CCCC1)(c1ccccc1)C1CCCCC1 (stereo unspecified)	-1.38% [at 42.5 µM]	
CCOC(=O)c1ccc(I)cc1	1.71%	
CC(C)=CCC/C(C)=C/CC/C(C)=C/CCC(=O)OC/C=C(\C)CCC=C(C)C	-1.19% [at 42.5 µM]	

Compound	caspase activation	Potency
O=C(OC(=O)c1ccccc1)c1ccccc1	-2.13%	
C[C@@H](O[C@H]1OCCN(Cc2n[nH]c(=O)[nH]2)[C@H]1c1ccc(F)cc1)c1cc(C(F)(F)F)cc(C(F)(F)F)c1		33.5 µM (active)
CCOc1cccc(-n2cc(C(=O)N3CCN(c4cc(C(=O)O)c5ccccc5c4)CC3)nc2-c2ccc(C)cc2)c1	-1.76%	
CCCCCC[C@@H](O)C/C=C\CCCCCCCC(=O)O	0.196%	
CC(=O)OCCN(CCOC(C)=O)c1ccc(N=Nc2ccc([N+](=O)[O-])cc2C#N)cc1	-0.111%	
C=C(C)C(=O)OCCOCCOC(=O)C(=C)C	-0.289%	
CCCCOc1ccc(OCCCN2CCOCC2)cc1	3.64% [at 42.5 µM]	
CC1CC(OC(=O)C(O)c2ccccc2)CC(C)(C)N1C (stereo unspecified)	-1.39% [at 42.5 µM]	
CS(=O)(=O)c1ccc(-c2cn3ccccc3n2)cc1	-8.02% [at 42.5 µM]	
N#CCCN(CCO)CCO	0.177%	
Cc1cccc(N(C)C(=S)Oc2ccc3c(c2)CCC3)c1	-3.58% [at 42.5 µM]	
C=C(C)C(=O)OCCCCCCCCCCCCC	-0.888%	
C[C@]1(Cn2ccnn2)[C@H](C(=O)O)N2C(=O)C[C@H]2S1(=O)=O	0.193% [at 42.5 µM]	
CCOc1ccccc1O[C@H](c1ccccc1)[C@H]1CNCCO1	-0.39% [at 42.5 µM]	
Cc1ccc(CO)cc1	-1.72%	
OC[C@H]1O[C@@H](n2cnc3c(=S)nc[nH]c32)[C@H](O)[C@@H]1O	-1.36% [at 42.5 µM]	
Nc1nc2ccc([N+](=O)[O-])cc2s1	-10.8%	
CC(=O)N/N=C/c1ccc([N+](=O)[O-])o1	1.81% [at 42.5 µM]	
